The whole screen tested about 310,000 compounds, of which about 11,000 (3.5%) were called active. Another 8% or so got no clear call; they are omitted. The full list was thinned out, with actives kept by preference. Unmarked numbers belong to inactive results. Calls come from the whole dose curve; as a rule, active = well fitted inhibition curve with a large enough effect; inconclusive = small, poorly fitted or top-dose-only effect, or effect the other way; inactive = flat fitted curve, though single readings scatter.
% is set by controls: 0 for no effect and ±100 for the full control effect; potency is the fitted concentration of half-maximal effect.

This assay is described as follows: VP16 counterscreen qHTS for inhibitors of ROR gamma transcriptional activity.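 Note: Gal4-VP16 expression switched on by copper sulfate through the metallothionein promoter; nearly all actives have a fitted effect of over 50% in size.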 The settings on record: Drosophila S2 Gal4-VP16 UAS-luciferase, luminescence, 20 h; series mostly up to 53.6 µM; activity, negative = inhibition: at the top concentration.
On to `CCn1cc(S(=O)(=O)c2cccc(C)c2)c(=O)c2cc(F)c(N3CCN(C)CC3)cc21`, for which the “activity, negative = inhibition” value is 0.516%.

With `CC[C@]1(c2ccccc2OC)C(=O)N(C(=O)OC)N1C(=O)OC`, the “activity, negative = inhibition” value was 0.759%.

As to `CCOc1ccccc1NS(=O)(=O)c1c[nH]c(C(=O)OC)c1`, the “activity, negative = inhibition” value is 0.313%.

Turning to `Cc1onc(C(=O)Nc2ccc3c(c2)OCO3)c1[N+](=O)[O-]`, the “activity, negative = inhibition” value is -0.154%.

As to `COc1ccc(OC)c(NC(=O)c2ccc3c(c2)CCN3S(C)(=O)=O)c1`, the “activity, negative = inhibition” value is -1.41%.

As for `Cc1cccc(C(=O)O)c1`, the “activity, negative = inhibition” value was -10%.

In the case of `O=S(=O)(NCc1ccco1)c1cnc(Cl)c(Cl)c1`, the “activity, negative = inhibition” value was -1.39%.

On to `CCCc1ccc(OCC(O)CN2CCN(C(=O)OCC)CC2)cc1` (stereo not drawn), for which the “activity, negative = inhibition” value is -1.66%.

Regarding `COc1ccccc1N1CCN(C(=O)CCS(=O)(=O)c2ccc3c(c2)NC(=O)C(C)S3)CC1` (stereo not drawn), the “activity, negative = inhibition” value is -26.4%.

Take `CCOC(=O)C1=C(c2ccc(OC)cc2)C(=O)c2ccccc2C1=O`: the Potency is 4.47 µM (active).

As for `CCc1nccn1CCC(=O)N1CCCC(N2CCN(c3ccccc3F)CC2)C1` (stereo not drawn), the “activity, negative = inhibition” value was -2.05%.

`CN(CCc1ccccn1)C(=O)c1ccc(OC2CCN(CCc3ccccc3)CC2)cc1`: the “activity, negative = inhibition” value is 2.42%.

For the compound `Cc1cc(NC(=O)c2ccco2)c(=O)n(Cc2c(F)cccc2Cl)c1`, the “activity, negative = inhibition” value was -2.23%.

In the case of `COC(=O)c1ccc(Nc2ncnc3sccc23)cc1`, the “activity, negative = inhibition” value was 3.15%.

On to `CC(=O)c1c(C)[nH]c(=S)c(C#N)c1-c1ccc(F)cc1`, for which the “activity, negative = inhibition” value was -8.92%.

On to `O=C(NCCc1ccc(Cl)cc1)c1cccc(N2CCCC2=O)c1`, for which the “activity, negative = inhibition” value was 4.1%.

For `COc1ccc2c(C)c(CCC(=O)NC3CC3)c(=O)oc2c1C`, the “activity, negative = inhibition” value was 16.5%.

Take `Cc1[nH]n(-c2ccccc2)c(=O)c1/C=N/NC(=O)c1ccoc1C`: the Potency is 1 µM (active).

For `CCOc1ccccc1OCCCNCc1ccccc1`, the “activity, negative = inhibition” value was -14.8%.

Take `CCOC(=O)c1ccccc1NC(=O)CC1Nc2ccccc2NC1=O` (stereo not drawn): the “activity, negative = inhibition” value was -1.38%.

`Cc1cccc(C)c1NC(=O)C(Cl)C(=O)c1ccccc1` (stereo not drawn): the Potency is 22.4 µM (active).

For `O=C(Cc1cccs1)Nc1cccc(-c2nc3ccccc3[nH]2)c1`, the “activity, negative = inhibition” value is 15.7%.

`O=C(Nc1nc(-c2ccc(-c3ccccc3)cc2)cs1)c1cnccn1`: the Potency is 2 µM (active).

For `CCc1nn(CCCC(=O)Nc2ccc(C)c(C)c2)c(=O)c2cc3occc3n12`, the “activity, negative = inhibition” value is -2.24%.

`COc1cc2c(cc1OC)CN(C(=O)c1cc(S(=O)(=O)N3CCCCC3)ccc1Cl)CC2`: the “activity, negative = inhibition” value is 6%.

Take `Clc1ccc(C2CC(c3cccs3)n3ncnc3N2)cc1Cl` (stereo not drawn): the Potency is 17.8 µM (active).

As for `Cc1ccc(/C=N/NC(=S)Nc2cccc(S(=O)(=O)N(C)C)c2)o1`, the Potency is 15.8 µM (active).

On to `CSCCC(NS(=O)(=O)c1ccc(C)cc1)C(=O)NCCc1c[nH]c2ccccc12` (stereo not drawn), for which the “activity, negative = inhibition” value is 8.21%.

For the compound `COc1cccc(CC(=O)Nc2nc(-c3ccc(OC)c(OC)c3)cs2)c1`, the “activity, negative = inhibition” value was 4.05%.

For `Cc1cc(=O)[nH]c(Nc2cccc(Br)c2)n1`, the “activity, negative = inhibition” value is -6.76%.

Consider `Cc1noc(C)c1C(=O)OCC(=O)/C=C1\N(C)c2ccccc2C1(C)C`, for which the “activity, negative = inhibition” value is -5.14%.

In the case of `COc1ccc(C(=O)Cc2cnn(-c3ccccc3)c2)c(O)c1`, the “activity, negative = inhibition” value is -9.96%.

With `CCOC(=O)c1ccc(NC(=O)Cn2cnc3cc(C)c(C)cc32)cc1`, the Potency is 7.08 µM (active).

Take `O=C(N/N=C/c1cccc2cccnc12)[C@H]1C[C@@H]1c1ccccc1`: the Potency is 8.91 µM (active).

With `O=C(C1CCCO1)N1CCN(C(=S)Nc2cccc(Cl)c2)CC1` (stereo not drawn), the “activity, negative = inhibition” value was 4.52%.

Turning to `CN(c1ccccc1)S(=O)(=O)c1cc(C(=O)OCC(=O)N2CCN(C(=O)c3ccco3)CC2)ccc1Cl`, the “activity, negative = inhibition” value was 7.37%.

As to `O=C(c1ccco1)N1CCN(Cc2cccc(C(F)(F)F)c2)CC1`, the “activity, negative = inhibition” value is -1.59%.

With `CCN(C(=O)COc1ccc(C(=O)c2ccccc2)cc1)c1ccccc1`, the “activity, negative = inhibition” value is 0.177%.

As to `Cc1ccc(OC(=O)c2cc3ccccc3o2)cc1`, the “activity, negative = inhibition” value was -4.47%.

Take `O=C1C[C@@H](c2ccc3ccccc3c2)N1S(=O)(=O)c1ccccc1[N+](=O)[O-]`: the “activity, negative = inhibition” value was -6.73%.

`O=C(O)c1ccccc1C(=O)Nc1nc(-c2ccccc2)cs1`: the “activity, negative = inhibition” value is 0.0927%.

`Cc1cccc(CNS(=O)(=O)c2ccc(-c3cnc(C4CC4)o3)cc2)c1`: the “activity, negative = inhibition” value is -17.6%.

`O=C(Nc1ccc2c(c1)OCCO2)c1ccc(Cl)c(S(=O)(=O)N2CCCCC2)c1`: the “activity, negative = inhibition” value is 0.74%.

Consider `CCn1nc(NC(=O)c2ccco2)c2cc3ccc(C)cc3nc21`, for which the “activity, negative = inhibition” value is -2.31%.

In the case of `Clc1ccc(-c2cc(-c3ccccn3)on2)c(Cl)c1`, the Potency is 7.08 µM (active).

On to `Cc1ccc(CN2CCC(n3nccc3NC(=O)CCCc3ccccc3)CC2)o1`, for which the “activity, negative = inhibition” value was -18.3%.

Consider `CCOC(=O)c1ccc(NC2Nc3cc(C)nn3S2)cc1` (stereo not drawn), for which the “activity, negative = inhibition” value was -6.13%.

As to `O=[N+]([O-])c1ccc(N(CCO)Cc2ccccc2)c([N+](=O)[O-])c1`, the “activity, negative = inhibition” value was -0.982%.

`COc1cccc(CNc2ncc(-c3ccccc3)n2C)c1`: the “activity, negative = inhibition” value was -9.84%.

For `COc1ccccc1-c1n[nH]c2c1[C@H](C)CC[C@H]2C(C)C`, the Potency was 12.6 µM (active).

On to `COC(=O)c1ccc(N2CCOCC2)c(NC(=O)c2ccc(Br)o2)c1`, for which the “activity, negative = inhibition” value was -9.5%.

On to `Cc1ccc(/C=N/NC(=O)C2=NNC(c3ccccc3)(c3ccccc3)C2)c(O)c1`, for which the Potency was 1.26 µM (active).

Regarding `O=C(Nc1ccncc1)Nc1ccc(F)cc1`, the “activity, negative = inhibition” value was -1.61%.

Values taken from PubChem BioAssay AID2546 (National Center for Advancing Translational Sciences (NCATS), 2010).
